KCNQ2 block = rat KCNQ2 potassium channel inhibitors, primary screen, cell-based, CHO-K1, FluxOR thallium flux, B-score; 20 min; active compounds read low; 310,000 tested, 1.1% active; B-score at 10 µM; AID 2156, 2009;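 active means fluorescence ratio B-score at most minus 3 library SDs, with starting brightness B-score within 2 library SDs, cut at about -5.5 in these data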
KCNQ2 pot = potentiators of rat KCNQ2 potassium channel. Potassium voltage-gated channel subfamily KQT member 2 (Rattus norvegicus), O88943. CHO-K1 KCNQ2, FluxOR thallium flux fluorescence; active compounds read high. B-score at 10 µM. 310,000 tested, 0.54% active;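 active means fluorescence ratio B-score at least 3 SD of library B-scores, with initial fluorescence B-score within 3 of them, cut at about 5.3 in these data; same plate scores as AID 2156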;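 further: B-score of peak minus minimum over baseline fluorescence ratio after K+ and Tl+ stimulus; positive B-score means potentiation of KCNQ2 with more thallium influx and brighter signal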
Kir21 conf inh = mouse Kir2.1 channel blockers, retest, confirmation, cell-based, FluxOR thallium flux, duplicate. Kir2.1-expressing cells, FluxOR thallium flux fluorescence; active compounds read low. 2,300 tested, 41% active. shares compounds with KCNQ2 pot. AID 2032, 2009. Tl flux remaining, % of negative control (active compounds read low), % at 10 µM;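 active means Primary-screen hit whose thallium flux fell at least 3 control SD below untreated wells in both duplicates, with normal baseline fluorescence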
HEK293 ctr = alters thallium flux in parental HEK293 cells, Kir2.1 counter-screen; AID 2105; FluxOR thallium flux fluorescence; 0% = unstimulated blank wells; FluxOR signal as % of negative control (100 = no effect), % at 10 µM; 2,300 tested, 19% active; shares compounds with KCNQ2 pot;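 active means dye signal at least 3 control SD above or below untreated wells in both duplicates, raw fluorescence within 3, either direction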;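 further: percent is based on the flux ratio of peak minus minimum fluorescence over baseline F0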
CHO-K1 Tl ctr = nonspecific thallium flux increase in parental CHO-K1, confirmation, counter-screen for KCNQ2 potentiator project, cell-based, FluxOR thallium flux, duplicate; shares compounds with KCNQ2 pot; parental CHO-K1 cells, FluxOR thallium flux fluorescence; zero = vehicle mean+3SD, 100% = vehicle-minus-blank window; 1,200 tested, 43% active; activity increase over 3SD of controls, % at 10 µM; AID 2282, 2010;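 active means signal rise of at least 3 SD above the untreated control mean, in both duplicate wells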;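 further: counter screen of KCNQ2 potentiator hits so any rise reflects channel-independent effects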
KCNQ1 pot spec = human KCNQ1 channel potentiation off-target, confirmation, selectivity assay for KCNQ2 potentiator project, cell-based, CHO, FluxOR thallium flux | shares compounds with KCNQ2 pot | CHO KCNQ1 stable, FluxOR thallium flux fluorescence; beyond 3SD, as % of vehicle-control signal | activation over 3SD threshold, % at 10 µM | 1,200 tested, 28% active;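 active means fluorescence ratio rise of at least 3 SD of vehicle wells above their mean, in both replicate wells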
KCNQ2 pot conf = rat KCNQ2 channel potentiators, confirmation, cell-based, CHO, FluxOR thallium flux, duplicate | shares compounds with KCNQ2 pot | CHO-KCNQ2 cells, FluxOR thallium flux fluorescence | potentiation, less the hit threshold, % at 10 µM | 1,200 tested, 68% active;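 active means fluorescence ratio rising 3 SD or more over the vehicle control mean in both replicates, plus primary screen hit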;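 further: peak minus minimum thallium fluorescence divided by baseline after K/Tl stimulus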
Kir21 spec = mouse Kir2.1 channel activation off-target, confirmation, selectivity assay for KCNQ2 potentiator project, cell-based, HEK293, FluxOR thallium flux. shares compounds with KCNQ2 pot. HEK293 Kir2.1, FluxOR thallium flux fluorescence. activity over 3SD threshold, % at 10 µM. 1,200 tested, 2% active. AID 2345, 2010;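 active means fluorescence ratio rise of at least 3 SD above the vehicle-control mean, seen in both replicates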
KCNQ2 W236L pot = potentiators of retigabine-insensitive KCNQ2 W236L, mechanism study for KCNQ2 potentiator project, cell-based, rat KCNQ2 W236L, CHO, automated patch clamp; AID 2558, 2010; current increase over 3SD of negative controls (%), active compounds read high, % at 25 µM; automated patch clamp current; shares compounds with KCNQ2 pot; 940 tested, 10% active;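 active means current increase at least 3 SD of the untreated controls above them in both duplicate recordings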
Target sequence (O88943 whole entry W236L, looked up): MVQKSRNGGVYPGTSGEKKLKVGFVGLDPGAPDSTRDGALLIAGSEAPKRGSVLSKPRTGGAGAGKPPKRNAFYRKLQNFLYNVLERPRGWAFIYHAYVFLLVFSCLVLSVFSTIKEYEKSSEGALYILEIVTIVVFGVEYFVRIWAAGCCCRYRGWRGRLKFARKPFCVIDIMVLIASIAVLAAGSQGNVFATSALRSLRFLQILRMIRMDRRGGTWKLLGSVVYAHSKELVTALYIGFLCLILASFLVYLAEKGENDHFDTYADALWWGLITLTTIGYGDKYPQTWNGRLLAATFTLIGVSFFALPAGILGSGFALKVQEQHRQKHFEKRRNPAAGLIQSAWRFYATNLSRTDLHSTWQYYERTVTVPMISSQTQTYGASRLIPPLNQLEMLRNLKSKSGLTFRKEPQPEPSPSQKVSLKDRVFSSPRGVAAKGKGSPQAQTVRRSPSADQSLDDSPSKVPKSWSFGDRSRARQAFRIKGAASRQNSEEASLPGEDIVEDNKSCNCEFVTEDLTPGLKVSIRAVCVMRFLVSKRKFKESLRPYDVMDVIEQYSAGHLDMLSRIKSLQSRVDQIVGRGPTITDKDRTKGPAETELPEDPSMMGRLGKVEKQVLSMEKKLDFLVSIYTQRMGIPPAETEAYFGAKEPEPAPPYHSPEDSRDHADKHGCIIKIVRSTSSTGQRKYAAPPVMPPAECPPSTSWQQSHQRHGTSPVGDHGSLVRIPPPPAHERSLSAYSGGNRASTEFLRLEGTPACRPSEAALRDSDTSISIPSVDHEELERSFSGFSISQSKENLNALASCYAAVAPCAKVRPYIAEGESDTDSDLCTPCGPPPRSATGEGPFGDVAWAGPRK
Each line names hits and unclear results; the compound was inactive in the other large screens (follow-up assays come after a bar, where shown). Sampled rows, rich in hits. Any-hit rate of the full collection: about 1.6%.

CSCC[C@H](NS(=O)(=O)c1ccc(C)cc1)C(=O)N1CCC(C(=O)N[C@H](C(=O)O)c2ccccc2)CC1	none
NC(=O)CCn1c2ccccc2c2ccccc21	none
OCCCCNCc1ccc(OCc2ccc(Cl)cc2Cl)cc1	none (no result: KCNQ2 pot) | Kir21 conf inh 33.0% | HEK293 ctr inactive
O=C(NCCO)C(=O)Nc1cc2c3c(c1)CCC(=O)N3CCC2	none (no result: KCNQ2 pot)
CC(=O)Nc1ccc(C(=O)NCC2(N3CCCCC3)CCCCC2)cc1	none
CNC(=O)CSc1nc2ccccc2c(=O)n1C1CCCCC1	none (no result: KCNQ2 pot)
Nc1nc2c(s1)CCCCCCCCCC2	KCNQ2 pot 6.01 | Kir21 conf inh 64.0% | HEK293 ctr 70.0% | CHO-K1 Tl ctr inactive | KCNQ1 pot spec 88.9 | KCNQ2 pot conf inactive | Kir21 spec inactive | KCNQ2 W236L pot inactive
O=C(OCC(=O)N1CCN(S(=O)(=O)c2ccc(Cl)cc2)CC1)c1cccc(OC(F)F)c1	KCNQ2 pot 11.1 | Kir21 conf inh inactive | HEK293 ctr inactive | CHO-K1 Tl ctr inactive | KCNQ1 pot spec inactive | KCNQ2 pot conf 12.5 | Kir21 spec inactive | KCNQ2 W236L pot inactive
COc1ccccc1NC(=O)CC12CC3CC(CC(Br)(C3)C1)C2	KCNQ2 pot 6.67 | Kir21 conf inh inactive | HEK293 ctr inactive | CHO-K1 Tl ctr inactive | KCNQ1 pot spec 41.0 | KCNQ2 pot conf 23.0 | Kir21 spec inactive | KCNQ2 W236L pot inactive
CC1CN(c2ccc([N+](=O)[O-])c(NCCOc3ccc(Cl)cc3)c2)CC(C)N1 (stereo unspecified)	KCNQ2 block -7 | Kir21 conf inh 67% | HEK293 ctr inactive
Cc1ccc(S(=O)(=O)N[C@@H](C)C(=O)N2CCC(C(=O)N[C@@H](Cc3ccccc3)C(=O)O)CC2)cc1	none (no result: KCNQ2 pot)
O=C(Nc1nc(-c2ccccc2)cs1)C1CCCCN1S(=O)(=O)c1ccccc1 (stereo unspecified)	none (no result: KCNQ2 pot)
Cn1c(=O)c(C(=O)Nc2ccccc2S(N)(=O)=O)c(O)c2ccccc21	KCNQ2 pot 5.95 | Kir21 conf inh inactive | HEK293 ctr inactive | CHO-K1 Tl ctr inactive | KCNQ1 pot spec inactive | KCNQ2 pot conf inactive | Kir21 spec inactive
CC(=O)Nc1ccc(NC(=O)CNC(=O)c2cccc(C)c2)cc1	none
Nc1ccc(S(=O)(=O)c2ccccc2)nc1	none (no result: KCNQ2 pot)
OC1(c2ccc(Br)cc2)CCN(Cc2cccc(Br)c2)CC1	none (no result: KCNQ2 pot) | Kir21 conf inh 20.5% | HEK293 ctr inactive
O=C(NCc1ccncc1)C(=O)Nc1nc(C23CC4CC(CC(C4)C2)C3)cs1	none
O=C(NC(Cc1ccccc1)C(=O)N1CCCCCC1)c1ccccc1 (stereo unspecified)	none (no result: KCNQ2 pot)
Cc1ccc(Nc2cc(C)nc3c(C)cccc23)cc1	none | Kir21 conf inh 35.5% | HEK293 ctr inactive
O=C(Cc1cccc(C(F)(F)F)c1)Nc1ccccc1	KCNQ2 pot 9 | Kir21 conf inh inactive | HEK293 ctr inactive | CHO-K1 Tl ctr 35 | KCNQ1 pot spec 59 | KCNQ2 pot conf 13 | Kir21 spec inactive | KCNQ2 W236L pot inactive
OC(CNCC1(N2CCCCC2)CCCCC1)COc1ccc(Cl)cc1Cl (stereo unspecified)	none | Kir21 conf inh 50% | HEK293 ctr 75%
O=c1c2ccc(Cl)cc2nc(-c2ccc([N+](=O)[O-])cc2)n1O	KCNQ2 pot 14 | Kir21 conf inh inactive | HEK293 ctr 304% | CHO-K1 Tl ctr 5.3 | KCNQ1 pot spec inactive | KCNQ2 pot conf 42 | Kir21 spec inactive | KCNQ2 W236L pot inactive
O=C(Nc1ccc(-n2cnnn2)cc1)C1CCC1	none (no result: KCNQ2 pot)
CSc1ccccc1NC(=O)CSc1n[nH]c(N)n1	none (no result: KCNQ2 pot)
COc1ccc(C(=O)Nc2nnc(-c3ccc(F)cc3)s2)c(OC)c1	KCNQ2 pot 10 | Kir21 conf inh inactive | HEK293 ctr inactive | CHO-K1 Tl ctr inactive | KCNQ1 pot spec 19 | KCNQ2 pot conf inactive | Kir21 spec inactive
Cc1ccc(-c2cn(S(=O)(=O)c3cccc4nsnc34)nc2N)cc1	none
CC1Oc2cc3oc4c(O)c5c(cc4c(=O)c3c(O)c2C1(C)C)C=CC(C)(C)O5 (stereo unspecified)	none (no result: KCNQ2 pot)
CCOC(=O)CSc1nc(-c2cccs2)nc2c1c(=O)n(C)c(=O)n2C	none (no result: KCNQ2 pot)
COc1ccc(Cl)c2sc(N(CCN(C)C)C(=O)CCS(=O)(=O)c3ccc(C)cc3)nc12	none (no result: KCNQ2 pot)
CC(C(=O)NCc1ccco1)n1cc([N+](=O)[O-])cn1 (stereo unspecified)	none
CC1=CCC[C@@H]2[C@@](C)(CC/C(C)=C/C(=O)O)[C@H](C)CC[C@@]12C	KCNQ2 pot 15 | Kir21 conf inh inactive | HEK293 ctr 136% | CHO-K1 Tl ctr 68 | KCNQ1 pot spec 35 | KCNQ2 pot conf 7.9 | Kir21 spec inactive | KCNQ2 W236L pot inactive
O=C(CCOc1ccccc1)Nc1ccc(S(=O)(=O)N2CCCC2)cc1	none
CCOc1ccc2nc(NCCCNS(=O)(=O)c3ccccc3)c(C#N)cc2c1	none (no result: KCNQ2 pot)
CCCCc1ccc(NC(=O)COCC)cc1	none
Cc1ccccc1N1Cc2ccccc2C1	none (no result: KCNQ2 pot)
Cc1ccc2nc(SCC(=O)NCc3ccccc3)nc(=O)n2c1	none
CC(=O)c1ccc(NC(=O)CSc2ccc(-c3ccc(-n4cccn4)cc3)nn2)cc1	none
COc1cccc2cc(C(=O)OCC(=O)NCc3ccc4c(c3)OCO4)c(=O)oc12	none (no result: KCNQ2 pot)
Cc1cc(Cl)c(S(=O)(=O)N2CCN(c3ccc(F)cc3)CC2)cc1OCC(N)=O	none
CC(Sc1nnc(-c2ccc(Cl)cc2Cl)n1Cc1ccccc1)C(=O)Nc1nccs1 (stereo unspecified)	none (no result: KCNQ2 pot)
OC(CNCCc1ccccc1)c1ccccc1 (stereo unspecified)	none | Kir21 conf inh 44.5% | HEK293 ctr inactive
CN(C)c1ccc(C(=O)c2ccc(O)cc2O)cc1	none | Kir21 conf inh inactive | HEK293 ctr inactive
CCOC(=O)N1CCN(CCC(=O)c2ccc(OC)cc2)CC1	none (no result: KCNQ2 pot)
